Experiment [1] has as its system Proto-oncogene tyrosine-protein kinase receptor Ret (Homo sapiens), P07949 [Y791F]. The settings on record: at 1 µM.
For experiment [2], the target named is Macrophage-stimulating protein receptor (Homo sapiens) (UniProt Q04912). The settings on record: at 0.1 µM.
For experiment [3] the target is unchanged. The settings on record: at 1 µM.
Experiment [4] has as its target Proto-oncogene tyrosine-protein kinase ROS (Homo sapiens) (UniProt P08922). The settings on record: at 0.1 µM.
For experiment [5] the target is unchanged. The settings on record: at 1 µM.
Experiment [6] addresses Proto-oncogene tyrosine-protein kinase Src (Homo sapiens) (UniProt P12931). The settings on record: at 0.1 µM.
The target is the same in experiment [7]. The settings on record: at 1 µM.
For experiment [8], the target named is Tyrosine-protein kinase Srms (Homo sapiens) (UniProt Q9H3Y6). The settings on record: at 0.1 µM.
For experiment [9] the target is unchanged. The settings on record: at 1 µM.
Experiment [10] addresses Tyrosine-protein kinase SYK (Homo sapiens) (UniProt P43405). The settings on record: at 0.1 µM.
Experiment [11] shares this target. The settings on record: at 1 µM.
For experiment [12], the target named is T1, Tyrosine-protein kinase Tec (Homo sapiens) (UniProt P42680).
T1 sequence (whole entry): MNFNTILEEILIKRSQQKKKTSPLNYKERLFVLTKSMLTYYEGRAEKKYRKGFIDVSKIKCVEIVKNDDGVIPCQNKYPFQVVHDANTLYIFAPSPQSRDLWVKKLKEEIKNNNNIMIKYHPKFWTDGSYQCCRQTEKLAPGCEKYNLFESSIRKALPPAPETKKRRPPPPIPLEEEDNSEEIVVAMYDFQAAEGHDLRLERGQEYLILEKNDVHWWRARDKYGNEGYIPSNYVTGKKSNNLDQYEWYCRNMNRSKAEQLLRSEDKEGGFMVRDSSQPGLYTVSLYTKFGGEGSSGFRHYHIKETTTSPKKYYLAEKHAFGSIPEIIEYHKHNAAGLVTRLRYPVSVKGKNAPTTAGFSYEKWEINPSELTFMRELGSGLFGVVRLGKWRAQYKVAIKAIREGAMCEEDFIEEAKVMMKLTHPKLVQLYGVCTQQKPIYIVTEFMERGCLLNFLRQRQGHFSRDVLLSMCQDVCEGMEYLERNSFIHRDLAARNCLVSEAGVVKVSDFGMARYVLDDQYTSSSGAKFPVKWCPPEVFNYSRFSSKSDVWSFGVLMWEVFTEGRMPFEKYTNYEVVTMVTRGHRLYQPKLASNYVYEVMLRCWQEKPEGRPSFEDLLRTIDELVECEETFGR
The settings on record: at 0.1 µM.

For experiment [13], the target named is T1, Tyrosine-protein kinase Tec (Homo sapiens). The settings on record: at 1 µM.
Experiment [14] has as its target Angiopoietin-1 receptor (Homo sapiens) (UniProt Q02763). The settings on record: at 0.1 µM.
Experiment [15] shares this target. The settings on record: at 1 µM.
Experiment [16] deals with T2, Non-receptor tyrosine-protein kinase TNK1 (Homo sapiens) (UniProt Q13470).
T2 sequence (whole entry): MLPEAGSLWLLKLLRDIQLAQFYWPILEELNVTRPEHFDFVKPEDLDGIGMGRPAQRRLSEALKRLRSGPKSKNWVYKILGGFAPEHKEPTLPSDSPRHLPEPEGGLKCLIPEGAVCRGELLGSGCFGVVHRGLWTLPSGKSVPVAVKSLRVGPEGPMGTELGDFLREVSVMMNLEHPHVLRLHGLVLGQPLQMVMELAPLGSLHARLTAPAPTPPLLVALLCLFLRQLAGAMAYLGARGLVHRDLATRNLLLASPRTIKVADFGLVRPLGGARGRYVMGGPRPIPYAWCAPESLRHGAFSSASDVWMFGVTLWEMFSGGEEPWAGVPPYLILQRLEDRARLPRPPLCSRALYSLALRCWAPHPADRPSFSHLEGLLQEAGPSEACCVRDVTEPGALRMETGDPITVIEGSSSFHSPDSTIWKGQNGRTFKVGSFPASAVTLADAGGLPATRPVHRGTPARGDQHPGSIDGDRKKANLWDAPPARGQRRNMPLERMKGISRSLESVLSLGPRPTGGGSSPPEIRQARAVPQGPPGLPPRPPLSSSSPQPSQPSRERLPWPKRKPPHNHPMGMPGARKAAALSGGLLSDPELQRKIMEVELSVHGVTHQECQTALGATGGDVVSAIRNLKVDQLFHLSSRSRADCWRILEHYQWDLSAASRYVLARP
The settings on record: at 0.1 µM.

The target of experiment [17] is T2, Non-receptor tyrosine-protein kinase TNK1 (Homo sapiens). The settings on record: at 1 µM.
The target in experiment [18] is Activated CDC42 kinase 1 (Homo sapiens) (UniProt Q07912). The settings on record: at 0.1 µM.
Chain of Activated CDC42 kinase 1 (Homo sapiens) (Q07912 whole entry, looked up): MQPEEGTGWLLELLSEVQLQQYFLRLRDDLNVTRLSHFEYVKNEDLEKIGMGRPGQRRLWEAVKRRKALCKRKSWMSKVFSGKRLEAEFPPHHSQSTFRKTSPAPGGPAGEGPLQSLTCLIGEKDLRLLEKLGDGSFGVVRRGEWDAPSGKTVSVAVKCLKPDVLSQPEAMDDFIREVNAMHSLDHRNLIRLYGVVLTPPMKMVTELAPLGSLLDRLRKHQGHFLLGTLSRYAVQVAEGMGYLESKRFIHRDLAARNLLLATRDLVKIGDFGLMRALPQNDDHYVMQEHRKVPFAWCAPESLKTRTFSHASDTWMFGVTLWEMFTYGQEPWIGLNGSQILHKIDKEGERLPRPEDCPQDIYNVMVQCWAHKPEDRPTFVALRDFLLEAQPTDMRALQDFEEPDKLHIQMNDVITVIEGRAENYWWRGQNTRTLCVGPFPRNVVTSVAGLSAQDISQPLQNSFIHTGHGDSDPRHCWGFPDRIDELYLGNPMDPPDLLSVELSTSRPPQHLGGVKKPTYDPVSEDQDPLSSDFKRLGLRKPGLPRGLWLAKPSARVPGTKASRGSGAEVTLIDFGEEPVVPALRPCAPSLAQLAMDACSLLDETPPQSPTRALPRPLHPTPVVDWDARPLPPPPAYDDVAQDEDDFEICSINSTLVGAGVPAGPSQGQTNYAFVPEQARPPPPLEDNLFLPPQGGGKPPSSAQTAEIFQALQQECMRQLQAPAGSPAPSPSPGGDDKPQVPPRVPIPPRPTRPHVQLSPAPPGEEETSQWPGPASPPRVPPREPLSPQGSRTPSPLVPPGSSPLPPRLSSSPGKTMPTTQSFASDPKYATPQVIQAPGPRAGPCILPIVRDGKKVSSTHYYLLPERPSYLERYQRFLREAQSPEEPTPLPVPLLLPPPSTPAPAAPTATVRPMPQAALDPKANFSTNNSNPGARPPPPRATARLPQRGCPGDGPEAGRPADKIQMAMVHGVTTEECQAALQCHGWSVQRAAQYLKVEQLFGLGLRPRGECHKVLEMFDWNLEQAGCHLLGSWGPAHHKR
For experiment [19] the target is unchanged. The settings on record: at 1 µM.
In experiment [20] the target is High affinity nerve growth factor receptor (Homo sapiens) (UniProt P04629). The settings on record: at 0.1 µM.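 Note: each value is a mean of replicate percent inhibition readings against TRKA kinase.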

Chain of Proto-oncogene tyrosine-protein kinase Src (Homo sapiens) (P12931 2-536 limits assumed): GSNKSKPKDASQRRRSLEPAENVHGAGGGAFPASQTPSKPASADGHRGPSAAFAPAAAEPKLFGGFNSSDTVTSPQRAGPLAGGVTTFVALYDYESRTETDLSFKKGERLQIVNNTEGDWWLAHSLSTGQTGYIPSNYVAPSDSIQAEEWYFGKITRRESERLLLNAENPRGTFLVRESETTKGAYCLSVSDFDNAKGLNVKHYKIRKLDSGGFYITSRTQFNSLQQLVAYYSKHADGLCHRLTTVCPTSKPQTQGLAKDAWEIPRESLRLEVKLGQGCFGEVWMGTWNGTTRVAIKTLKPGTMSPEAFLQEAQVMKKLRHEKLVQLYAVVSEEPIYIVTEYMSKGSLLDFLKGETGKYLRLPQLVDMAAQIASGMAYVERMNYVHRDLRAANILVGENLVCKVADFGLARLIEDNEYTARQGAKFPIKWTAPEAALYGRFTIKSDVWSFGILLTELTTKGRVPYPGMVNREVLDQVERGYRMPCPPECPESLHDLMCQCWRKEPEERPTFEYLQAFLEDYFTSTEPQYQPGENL
Chain of Proto-oncogene tyrosine-protein kinase ROS (Homo sapiens) (P08922 whole entry): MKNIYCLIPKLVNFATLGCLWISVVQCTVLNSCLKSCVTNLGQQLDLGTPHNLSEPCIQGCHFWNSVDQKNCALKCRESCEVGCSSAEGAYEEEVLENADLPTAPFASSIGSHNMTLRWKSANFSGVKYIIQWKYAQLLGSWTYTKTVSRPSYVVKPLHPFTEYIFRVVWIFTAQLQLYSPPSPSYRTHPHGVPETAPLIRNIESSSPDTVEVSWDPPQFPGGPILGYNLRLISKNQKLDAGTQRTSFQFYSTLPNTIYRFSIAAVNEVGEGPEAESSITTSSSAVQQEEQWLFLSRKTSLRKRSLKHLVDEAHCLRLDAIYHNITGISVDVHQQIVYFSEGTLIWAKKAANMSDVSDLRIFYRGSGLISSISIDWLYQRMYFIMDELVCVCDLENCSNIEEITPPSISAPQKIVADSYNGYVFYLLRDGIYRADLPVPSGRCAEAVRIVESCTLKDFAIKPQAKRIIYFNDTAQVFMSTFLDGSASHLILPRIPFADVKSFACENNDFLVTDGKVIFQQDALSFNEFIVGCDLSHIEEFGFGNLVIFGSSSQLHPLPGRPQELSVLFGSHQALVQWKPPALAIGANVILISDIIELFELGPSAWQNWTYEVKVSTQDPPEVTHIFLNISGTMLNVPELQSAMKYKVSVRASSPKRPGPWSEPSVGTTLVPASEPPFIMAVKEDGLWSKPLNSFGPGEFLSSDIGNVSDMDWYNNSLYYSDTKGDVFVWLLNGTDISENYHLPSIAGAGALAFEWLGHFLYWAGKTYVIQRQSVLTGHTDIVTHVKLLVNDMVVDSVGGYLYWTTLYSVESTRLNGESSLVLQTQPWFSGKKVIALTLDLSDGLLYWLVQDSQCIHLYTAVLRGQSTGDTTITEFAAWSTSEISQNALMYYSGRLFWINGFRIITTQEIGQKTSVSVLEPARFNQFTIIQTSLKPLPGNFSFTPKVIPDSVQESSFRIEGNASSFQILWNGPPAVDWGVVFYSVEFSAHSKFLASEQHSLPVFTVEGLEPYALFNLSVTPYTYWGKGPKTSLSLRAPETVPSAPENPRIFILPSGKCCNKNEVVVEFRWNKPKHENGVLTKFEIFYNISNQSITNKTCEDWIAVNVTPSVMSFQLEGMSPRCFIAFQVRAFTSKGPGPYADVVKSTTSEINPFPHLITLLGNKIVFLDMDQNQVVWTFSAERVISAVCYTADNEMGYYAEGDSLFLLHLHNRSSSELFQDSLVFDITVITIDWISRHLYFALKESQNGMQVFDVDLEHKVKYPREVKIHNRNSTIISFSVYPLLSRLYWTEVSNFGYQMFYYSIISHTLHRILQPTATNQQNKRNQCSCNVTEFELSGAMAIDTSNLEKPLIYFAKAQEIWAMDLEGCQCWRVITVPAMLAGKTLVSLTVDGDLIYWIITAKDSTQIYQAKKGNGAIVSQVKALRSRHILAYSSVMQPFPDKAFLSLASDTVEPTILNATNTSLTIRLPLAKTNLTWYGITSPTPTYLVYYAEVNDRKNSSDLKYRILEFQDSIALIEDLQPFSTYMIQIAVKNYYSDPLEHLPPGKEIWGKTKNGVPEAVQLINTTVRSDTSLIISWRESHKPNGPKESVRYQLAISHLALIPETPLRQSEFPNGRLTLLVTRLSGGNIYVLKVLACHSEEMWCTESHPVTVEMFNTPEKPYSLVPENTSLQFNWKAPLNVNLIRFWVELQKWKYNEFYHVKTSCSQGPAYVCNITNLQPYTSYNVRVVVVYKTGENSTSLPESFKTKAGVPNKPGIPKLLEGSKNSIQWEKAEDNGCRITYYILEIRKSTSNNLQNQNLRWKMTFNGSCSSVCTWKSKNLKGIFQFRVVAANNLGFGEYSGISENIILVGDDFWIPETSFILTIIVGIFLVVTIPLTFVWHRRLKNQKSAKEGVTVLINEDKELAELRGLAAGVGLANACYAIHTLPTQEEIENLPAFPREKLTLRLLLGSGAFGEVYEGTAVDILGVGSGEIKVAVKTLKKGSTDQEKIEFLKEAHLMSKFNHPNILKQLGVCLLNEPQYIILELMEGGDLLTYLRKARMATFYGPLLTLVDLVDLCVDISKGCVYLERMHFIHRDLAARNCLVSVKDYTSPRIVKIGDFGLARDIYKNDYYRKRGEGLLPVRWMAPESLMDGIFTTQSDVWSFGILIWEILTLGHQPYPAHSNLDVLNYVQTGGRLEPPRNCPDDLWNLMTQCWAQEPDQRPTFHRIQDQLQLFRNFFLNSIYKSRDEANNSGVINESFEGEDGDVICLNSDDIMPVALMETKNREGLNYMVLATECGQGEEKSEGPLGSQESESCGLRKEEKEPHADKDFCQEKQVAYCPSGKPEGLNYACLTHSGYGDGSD
Chain of Angiopoietin-1 receptor (Homo sapiens) (Q02763 whole entry): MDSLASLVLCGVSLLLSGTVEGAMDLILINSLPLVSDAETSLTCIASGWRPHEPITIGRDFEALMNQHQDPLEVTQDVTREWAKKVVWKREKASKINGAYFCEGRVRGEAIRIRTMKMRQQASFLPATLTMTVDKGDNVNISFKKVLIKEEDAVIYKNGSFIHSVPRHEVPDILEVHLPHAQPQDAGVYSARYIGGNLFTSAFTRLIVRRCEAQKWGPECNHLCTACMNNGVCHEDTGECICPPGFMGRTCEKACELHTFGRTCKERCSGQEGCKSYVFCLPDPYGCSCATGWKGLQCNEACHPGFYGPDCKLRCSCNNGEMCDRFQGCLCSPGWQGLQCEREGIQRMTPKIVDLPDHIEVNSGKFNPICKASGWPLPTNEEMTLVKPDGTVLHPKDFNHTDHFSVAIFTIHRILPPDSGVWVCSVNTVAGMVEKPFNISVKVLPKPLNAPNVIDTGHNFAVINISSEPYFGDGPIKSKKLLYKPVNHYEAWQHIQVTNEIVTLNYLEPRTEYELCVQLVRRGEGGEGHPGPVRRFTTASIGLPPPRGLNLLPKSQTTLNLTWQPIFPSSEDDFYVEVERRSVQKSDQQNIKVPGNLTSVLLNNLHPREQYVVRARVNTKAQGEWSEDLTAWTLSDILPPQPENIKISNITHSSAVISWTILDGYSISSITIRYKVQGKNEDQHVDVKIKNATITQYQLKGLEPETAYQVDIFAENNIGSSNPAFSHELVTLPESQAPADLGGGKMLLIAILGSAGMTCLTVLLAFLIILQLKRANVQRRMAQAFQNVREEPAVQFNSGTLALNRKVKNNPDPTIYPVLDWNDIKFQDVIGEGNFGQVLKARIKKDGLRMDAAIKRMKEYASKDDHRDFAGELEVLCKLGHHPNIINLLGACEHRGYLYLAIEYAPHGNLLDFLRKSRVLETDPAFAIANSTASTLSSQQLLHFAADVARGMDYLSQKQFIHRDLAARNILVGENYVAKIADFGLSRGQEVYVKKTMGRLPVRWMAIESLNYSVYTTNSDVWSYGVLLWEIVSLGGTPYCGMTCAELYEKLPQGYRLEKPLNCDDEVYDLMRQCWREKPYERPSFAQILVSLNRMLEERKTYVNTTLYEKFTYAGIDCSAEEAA

What is called inhibition is the drop in the measured response relative to a control, in per cent. In the case of `N#Cc1cccc(Nc2ncc(-c3ccccc3)o2)c1`, the inhibition in experiment [1] is 10.8%; in experiment [2], -0.08%; in experiment [3], -1.06%; in [4], 2.33%; in [5], 3.19%; in experiment [6] it was 6.64%. Also, the inhibition was 19.9% in [7]; 2.21% in [8]; 2.55% in experiment [9]; 1.05% in experiment [10]; -0.14% in experiment [11]; 1.29% in experiment [12]. In addition, the inhibition was determined as 2.29% in experiment [13]; 0.48% in experiment [14]; 2.45% in [15]; 2.36% in experiment [16]; 15.4% in [17]; 0.46% in experiment [18]. In addition, the inhibition in [19] was 0.86%; in experiment [20], -0.7%.
`CS(=O)(=O)CCNCc1ccoc1-c1ccc2ncnc(Nc3ccc(OCc4ccccc4)cc3)c2c1`: the inhibition was 9.63% in experiment [1]; 1.78% in [2]; -1.8% in [3]; 0.39% in experiment [4]; 2% in experiment [5]; 3.56% in experiment [6]. Also, the inhibition in [7] was 4.6%; in [8] it was -1.68%; in experiment [9], -0.79%; in [10], -2.93%; in experiment [11], 0.23%; in [12] it was 0.03%. For the same molecule, the inhibition in experiment [13] was determined as 3.04%; in [14], 1.86%; in [15], 4.86%; in experiment [16], 1.08%; in [17] it was 5.74%; in experiment [18], 0.06%. Besides, the inhibition in experiment [19] was determined as 0.6%; in experiment [20], 1.31%.
Consider `CCn1c(-c2nonc2N)nc2cncc(C(=O)NCCNC)c21`, for which the inhibition in experiment [1] was 12.2%; in experiment [2] it was 1.51%; in experiment [3], 1.07%; in experiment [4] it was 3.34%; in experiment [5] it was 14%; in experiment [6], 8.77%. The inhibition in experiment [7] was 6.62%; in experiment [8] it was -2.48%; in [9] it was -2.36%; in experiment [10], -1.48%; in experiment [11] it was -6.01%; in experiment [12], 2.57%. Also, the inhibition was 4.27% in experiment [13]; 5.54% in experiment [14]; 7.24% in experiment [15]; -0.07% in experiment [16]; 8.48% in [17]; 2.67% in [18]. For the same molecule, the figures for the inhibition in [19] and in experiment [20] were 2.15% and 1.96%, respectively.
Turning to `CC1=C(C(=O)Nc2ccc3[nH]nc(C)c3c2)C(c2ccc(C(F)(F)F)cc2)CC(=O)N1` (stereo not given), the inhibition in [1] amounted to 38.1%; in experiment [2] it was 5.1%; in experiment [3], 23.9%; in experiment [4] it was 4.15%; in experiment [5], 17.6%; in [6], 1.6%. The inhibition in [7] is 22.7%; in experiment [8], 0.76%; in experiment [9], -1.98%; in [10] it was -4.6%; in [11] it was -0.48%; in experiment [12], 4.4%. For the same molecule, the inhibition in experiment [13] stood at 8.29%; in experiment [14], 1.71%; in experiment [15] it was 6.96%; in [16], 6.09%; in experiment [17] it was 31.3%; in [18], 3.49%. The values for the inhibition in experiment [19] and in experiment [20] were 27.4% and 4.41%, respectively.
`Fc1cccc(COc2ccc(Nc3ncncc3C#Cc3ccccc3)cc2Cl)c1`: the inhibition in experiment [1] is 15.1%; in experiment [2], 1.12%; in [3], 1.28%; in experiment [4] it was 7.63%; in experiment [5] it was 4.43%; in [6], 4.7%. The inhibition in experiment [7] is 9.06%; in experiment [8], -1.92%; in experiment [9], -0.3%; in experiment [10], -5.72%; in experiment [11] it was -0.97%; in experiment [12] it was 4.69%. Besides, the inhibition in experiment [13] turned out to be 4.11%; in [14] it was 1.87%; in [15], 2.11%; in experiment [16], 1.37%; in experiment [17], 9.13%; in [18], 1.84%. For the same molecule, the inhibition in experiment [19] is 3.24%; in experiment [20], 2.85%.
On to `COc1ccc(-c2nn3ncccc3c2-c2ccnc(Nc3ccc(F)c(F)c3)n2)cc1`, for which the inhibition in experiment [1] was found to be 19.1%; in [2] it was 1.18%; in [3], 2.96%; in experiment [4], 6.57%; in experiment [5], 9.74%; in experiment [6] it was 3.58%. Moreover, the inhibition is 19.4% in experiment [7]; -2.81% in experiment [8]; 1.37% in experiment [9]; -2.45% in [10]; -2.02% in experiment [11]; 6.05% in experiment [12]. The inhibition in [13] is 7.67%; in [14], 3.17%; in experiment [15], 7.31%; in experiment [16] it was 4.48%; in [17], 9.68%; in [18], 1.57%. Besides, the results for the inhibition in experiment [19] and in experiment [20] were 4.87% and 1.54%, respectively.
Take `CNC(=O)c1cncc(/C=C/c2ccccc2C)c1`: the inhibition in experiment [1] turned out to be 12.3%; in [2], 1.43%; in experiment [3] it was 5.25%; in [4], 4.35%; in experiment [5] it was 5.86%; in experiment [6], 8.47%. Moreover, the inhibition is 13.7% in experiment [7]; 1.18% in experiment [8]; 0.97% in [9]; -0.75% in experiment [10]; -0.24% in experiment [11]; 6.1% in experiment [12]. The inhibition is 16.4% in experiment [13]; 1.59% in [14]; -0.24% in experiment [15]; 3.86% in experiment [16]; 20.7% in experiment [17]; 1.54% in experiment [18]. Moreover, the inhibition turned out to be 8.09% in experiment [19] and 3.97% in experiment [20].

Values taken from ChEMBL document CHEMBL1961873, “Compounds: GSK PKIS; Assays: Nanosyn kinase panel” (2012).
